Some test systems named below: SK-MEL-2 melanoma; SN12C renal; UO-31 renal; TK-10 renal; ACHN renal; CAKI-1 renal; A498 renal; CCRF-CEM leukemia; MOLT-4 leukemia; SR leukemia; RPMI-8226 leukemia; OVCAR-8 ovarian; OVCAR-5 ovarian; OVCAR-4 ovarian; SK-OV-3 ovarian; IGROV1 ovarian; OVCAR-3 ovarian; HS 578T breast; NCI/ADR-RES ovarian.
Experiment in all cases: NCI-60 one-dose screen, 48 h (100 = growth as untreated, 0 = no growth, -100 = all killed)
Common to all, as to details: 10 µM unless noted

Compounds without any hit were thinned out: in the full panel of roughly 83,000, 20% have a hit.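 Values shown are percent growth following 48 h exposure of cells in 96-well plates to a single concentration of compound; below 10 was considered active.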 Unmarked numbers belong to inactive results. Active and inactive are the calls of the source.

Consider `O=C(CCl)NNc1nccc(Nc2ccc(S(=O)(=O)Nc3ccncc3)cc2)n1`, for which the growth in the assay on SK-MEL-2 melanoma is 38%; in the assay on SN12C renal, 23.8%; in the assay with UO-31 renal, 63.3%; in the assay on TK-10 renal, 74.6%; in the assay on ACHN renal, 37.7%; in the assay on CAKI-1 renal, 30.4%. Moreover, the growth is 80.8% in the assay with A498 renal; 23.8% in the assay on CCRF-CEM leukemia; 44% in the assay on MOLT-4 leukemia; 37.1% with SR leukemia; 31.3% in the assay with RPMI-8226 leukemia; 60.4% in the assay with OVCAR-8 ovarian. In addition, the growth was 67.7% in the assay with OVCAR-5 ovarian; 36.8% in the assay with OVCAR-4 ovarian; 90.5% in the assay on SK-OV-3 ovarian; 18.8% in the assay on IGROV1 ovarian; 24.2% in the assay on OVCAR-3 ovarian; 49.2% with HS 578T breast. Moreover, the growth in the assay with NCI/ADR-RES ovarian is 51%.

Take `O=C1c2cccc3cccc(c23)C(=O)N1C/C=C/c1ccc2c3c(cccc13)C(=O)N(CCO)C2=O`: the growth was 90.7% in the assay with SK-MEL-2 melanoma; 75.7% in the assay on SN12C renal; 48.1% in the assay on UO-31 renal; 98.7% with TK-10 renal; 34.1% with ACHN renal; 63.1% with CAKI-1 renal. In addition, the growth is 74.7% in the assay on A498 renal; 83.3% with CCRF-CEM leukemia; 80% in the assay on MOLT-4 leukemia; 67.1% in the assay with SR leukemia; 69.6% with OVCAR-8 ovarian; 79.2% in the assay with OVCAR-5 ovarian. Further, the growth is 72.3% in the assay with SK-OV-3 ovarian; 78.7% with IGROV1 ovarian; 87.9% with OVCAR-3 ovarian; 61.6% in the assay on HS 578T breast; 80.2% with NCI/ADR-RES ovarian.

As for `CCOC(=O)C#Cc1c(C(=O)OCC)nnn1Cc1ccc(C(F)(F)F)cc1`, the growth in the assay on SK-MEL-2 melanoma was 97.1%; with SN12C renal it was 57.7%; in the assay on UO-31 renal, 1.49% (active); in the assay on TK-10 renal, 8.7% (active); in the assay with ACHN renal it was -25.4% (active); in the assay with CAKI-1 renal, 0.164% (active). The growth in the assay on A498 renal is 104%; with CCRF-CEM leukemia, 8.84% (active); in the assay with MOLT-4 leukemia, 25.1%; in the assay on SR leukemia it was -1.42% (active); in the assay with RPMI-8226 leukemia, 7.43% (active); with OVCAR-8 ovarian, 69%. In addition, the growth in the assay with OVCAR-5 ovarian was 91.2%; with OVCAR-4 ovarian, 67.1%; with SK-OV-3 ovarian it was 99.7%; in the assay with IGROV1 ovarian, 81.8%; in the assay on OVCAR-3 ovarian, 13.6%; with HS 578T breast it was 113%. In addition, the growth with NCI/ADR-RES ovarian is 97.1%.

As to `CCOC(=O)c1c(C)nc2ccccc2c1/C=C/c1cccs1`, the growth in the assay on SK-MEL-2 melanoma was 63.6%; in the assay on SN12C renal, 78.4%; with UO-31 renal, 63.6%; with TK-10 renal it was 90.2%; with ACHN renal, 76.5%; in the assay on CAKI-1 renal, 63%. Besides, the growth with A498 renal is 84.5%; with CCRF-CEM leukemia it was 76.4%; in the assay on MOLT-4 leukemia, 49.4%; in the assay with SR leukemia it was 68.6%; in the assay with RPMI-8226 leukemia it was 50.7%; in the assay with OVCAR-8 ovarian, 74.8%. The growth was 87.8% with OVCAR-5 ovarian; 40.4% with OVCAR-4 ovarian; 75.9% with SK-OV-3 ovarian; 72.1% in the assay on IGROV1 ovarian; 82.7% with OVCAR-3 ovarian; 98.9% with HS 578T breast. Further, the growth with NCI/ADR-RES ovarian is 43.5%.

Regarding `CCOC(=O)C(Cc1ccc(OC)cc1)C(=O)OCC`, the growth in the assay on SK-MEL-2 melanoma is 43.4%; with SN12C renal it was 40%; in the assay with UO-31 renal it was 46.7%; with TK-10 renal it was 46.6%; with ACHN renal, 44.7%; in the assay with CAKI-1 renal it was -14.2% (active). For the same compound, the growth is 54.5% in the assay with A498 renal; 14.3% in the assay on CCRF-CEM leukemia; 37.7% with MOLT-4 leukemia; 11.6% in the assay on SR leukemia; 0.799% (active) with RPMI-8226 leukemia; 26.4% in the assay with OVCAR-8 ovarian. The growth is 72% in the assay on OVCAR-5 ovarian; 56.4% in the assay with OVCAR-4 ovarian; 50% in the assay on SK-OV-3 ovarian; 28.1% in the assay with IGROV1 ovarian; 2.41% (active) in the assay on OVCAR-3 ovarian; 6.32% (active) in the assay with HS 578T breast. The growth in the assay on NCI/ADR-RES ovarian was 17.9%.

On to `C=C1C(=O)O[C@H]2[C@H]1CC/C(Cn1cc(CCC)nn1)=C\CC[C@@]1(C)O[C@@H]21`, for which the growth was 44.7% with SK-MEL-2 melanoma; 23.1% in the assay on SN12C renal; 0.946% (active) with UO-31 renal; -15.9% (active) in the assay on TK-10 renal; -0.504% (active) in the assay on ACHN renal; 5.35% (active) in the assay on CAKI-1 renal. Further, the growth was 39% in the assay on A498 renal; -27.4% (active) with CCRF-CEM leukemia; -1.09% (active) in the assay with MOLT-4 leukemia; 0.0381% (active) in the assay with SR leukemia; 26.9% in the assay on RPMI-8226 leukemia; 23.7% in the assay with OVCAR-8 ovarian. In addition, the growth in the assay with OVCAR-5 ovarian was 68.2%; in the assay on OVCAR-4 ovarian it was 40.3%; with SK-OV-3 ovarian, 111%; with IGROV1 ovarian it was 41%; in the assay on OVCAR-3 ovarian it was 1.06% (active); in the assay on HS 578T breast, 69.1%. Further, in the assay with NCI/ADR-RES ovarian, the growth was 73.1%.

On to `c1ccc2c(c1)CCCc1nnc3nc4ccccc4n3c1-2`, for which the growth was 70.5% in the assay with SK-MEL-2 melanoma; 29.9% in the assay on UO-31 renal; 41.6% in the assay on TK-10 renal; 35.1% in the assay on ACHN renal; 22% in the assay with CAKI-1 renal; 54.8% in the assay on A498 renal. The growth in the assay with CCRF-CEM leukemia was 31.5%; in the assay on MOLT-4 leukemia it was 31.6%; in the assay on SR leukemia, 20.5%; in the assay on RPMI-8226 leukemia, 31.6%; in the assay with OVCAR-8 ovarian it was 38.5%; with OVCAR-5 ovarian, 37.8%. The growth was 17.9% in the assay on OVCAR-4 ovarian; 50.3% with SK-OV-3 ovarian; 43.7% in the assay on IGROV1 ovarian; 23.6% in the assay on OVCAR-3 ovarian; 77.1% with HS 578T breast; 24.6% with NCI/ADR-RES ovarian.

Consider `COC(=O)c1ccc(NC(=O)Nc2ccc(C(=O)OC)cc2)cc1`, for which the growth is 88% with SK-MEL-2 melanoma; 78.9% in the assay with SN12C renal; 96.9% with UO-31 renal; 101% in the assay on TK-10 renal; 104% with ACHN renal; 124% in the assay on CAKI-1 renal. The growth in the assay on A498 renal is 81.3%; with CCRF-CEM leukemia, 90.8%; in the assay on MOLT-4 leukemia, 79.9%; in the assay on SR leukemia it was 78.9%; in the assay with RPMI-8226 leukemia it was 89.9%; in the assay with OVCAR-8 ovarian it was 104%. The growth was 102% with OVCAR-5 ovarian; 113% in the assay on OVCAR-4 ovarian; 99.3% with SK-OV-3 ovarian; 106% with IGROV1 ovarian; 113% with OVCAR-3 ovarian; 92.8% in the assay with HS 578T breast. The growth with NCI/ADR-RES ovarian is 108%.

Values taken from PubChem BioAssay (NCI).
